Bioassay records as filed in PubChem BioAssay.
This is a sample that favours compounds with a hit; in the whole collection about 5.2% have one here.
VDR inhibitor: inhibitors of human vitamin D receptor. 400,000 compounds, 0.93% hits. VDR-SRC2-3 peptide fluorescence polarization, 2 h. AID 504847. P11473. Potency, µM, actives largely listed as inhibitors
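The screen uses fluorescence polarization to detect compounds that interfere with recruitment of the SRC2-3 coactivator peptide to VDR; plates are read after 2 h at room temperature.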
PLK1 PBD inh: PLK1 (human) polo-box domain binding inhibition; Plk1 PBD binding of FITC phosphopeptide, fluorescence polarization; Potency, µM, actives largely listed as inhibitors; 360,000 compounds, 2.8% hits; note: series mostly up to about 57 µM; nearly all actives have a fitted effect of over 65% in size
mIDH1 inhibitor: human IDH1 R132H inhibition | IDH1-R132H enzyme, NADPH consumption, diaphorase/resazurin fluorescence | O75874 | Potency, µM (doses to about 76.6 µM), usual class: inhibitors | AID 602179 | 390,000 compounds, 0.093% hits; note: nearly all actives have a fitted effect of over 65% in size
Target sequence (O75874 whole entry R132H, stated change not applied): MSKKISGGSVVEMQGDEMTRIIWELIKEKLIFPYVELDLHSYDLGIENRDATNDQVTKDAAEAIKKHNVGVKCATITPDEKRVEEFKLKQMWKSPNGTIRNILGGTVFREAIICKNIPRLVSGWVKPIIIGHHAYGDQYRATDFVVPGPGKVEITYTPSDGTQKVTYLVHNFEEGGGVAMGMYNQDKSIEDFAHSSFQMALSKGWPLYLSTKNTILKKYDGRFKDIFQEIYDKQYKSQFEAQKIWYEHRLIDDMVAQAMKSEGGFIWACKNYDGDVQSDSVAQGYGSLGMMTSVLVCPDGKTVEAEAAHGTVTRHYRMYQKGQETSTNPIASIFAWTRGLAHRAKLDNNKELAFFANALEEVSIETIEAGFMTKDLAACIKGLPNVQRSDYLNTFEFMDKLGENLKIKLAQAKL
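IDH1-R132H (0.5 ug/mL) preincubated 30 min with compound, then NADPH (0.016 mM) and alpha-KG (2 mM) added; 80 min at RT, pH 7.5. Remaining NADPH coupled via diaphorase/resazurin to fluorescence (540/590 nm); concentration-response curves normalized to no-enzyme control.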
Sfp PPTase inh: blocks B. subtilis Sfp PPTase activity; Potency, µM, usual class: inhibitors; AID 1490; Q9F4F7; Biochemical Sfp PPTase activity, qHTS; 310,000 compounds, 3.5% hits;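 note: the enzyme is Sfp with the accession as filed and its product quenches rhodamine fluorescence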
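Reaction rates are the 30-min fluorescence difference (ex 525, em 598 nm) in wells containing 15 nM Sfp, 5 uM rhodamine-CoA and 12.5 uM BHQ-2-YbbR at pH 7.6 with 10 mM MgCl2.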
TrxR1 substrate: substrates of rat thioredoxin reductase 1. 390,000 compounds, 0.01% hits. Potency, µM (top dose mostly 114 µM). O89049. purified TrxR1 substrate turnover, NADPH consumption readout. AID 588456; note: nearly all actives have a fitted effect of over 50% in size
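Rat TrxR1, dispensed at 90 nM, was prereduced with 400 uM NADPH (final) for 5 min at ~22 deg C, then incubated with compound 15 min before 400 uM selenite. A first-read NADPH fluorescence drop versus no-compound background flagged substrates.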
rTrxR1 inhibitor: rat TrxR1 inhibition; O89049; recombinant rTrxR1, NADPH fluorescence consumption, selenite substrate; Potency, µM (doses to about 114 µM), actives largely listed as inhibitors; 390,000 compounds, 1% hits; note: nearly all actives have a fitted effect of over 65% in size
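Rat TrxR1 (90 nM in the dispensed reagent) was pre-reduced with 400 uM NADPH for 5 min at room temperature, then incubated with compound for 15 min. After 400 uM selenite was added, NADPH fluorescence (Ex 340/Em 450 nm) was followed for 8 min.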
Hits are given with their value; [ ] = another dose, or the depositor's remark. Calls come from the whole dose curve; as a rule, active = well fitted curve in the direction sought with a large enough effect; inconclusive = small, poorly fitted or top-dose-only effect, or another doubt; inactive = no such curve, though single readings can be large; an effect the other way counts as inactive or inconclusive.

For COc1cc2c(C(=O)NCc3ccc(C)o3)cn(CC(C)C)c(=O)c2cc1OC the results were VDR inhibitor inactive, PLK1 PBD inh inactive, mIDH1 inhibitor inactive, Sfp PPTase inh 44.7µM, TrxR1 substrate inactive and rTrxR1 inhibitor 20µM.
COc1cc(N=Nc2cccc(S(N)(=O)=O)c2)c2ccccc2c1N was read as VDR inhibitor inactive, PLK1 PBD inh inactive, mIDH1 inhibitor inactive, Sfp PPTase inh inconclusive, TrxR1 substrate inactive and rTrxR1 inhibitor inactive.
Screening CN(N=O)c1ccc(/C=C/c2ccccc2)cc1 returned TrxR1 substrate inactive and rTrxR1 inhibitor inactive.
`COc1cc(C2C=C(C34CC5CC(CC(C5)C3)C4)NC(=S)N2)cc(OC)c1OC` (stereo not drawn) gave VDR inhibitor inactive, PLK1 PBD inh inactive, mIDH1 inhibitor inactive, Sfp PPTase inh inactive, TrxR1 substrate inactive[11.4 µM] and rTrxR1 inhibitor inactive[11.4 µM].
`CC(C)OC(=O)CC1C(=O)NCCN1C(=S)NC(=O)c1ccccc1` (stereo not drawn) gave VDR inhibitor inactive, PLK1 PBD inh inactive, mIDH1 inhibitor inactive, Sfp PPTase inh 17.8µM, TrxR1 substrate inactive and rTrxR1 inhibitor inactive.
For COc1ccccc1CCNC(=O)c1ccc2c(c1)c(C)c(C)n2Cc1ccc(Cl)cc1 the results were VDR inhibitor inactive, mIDH1 inhibitor inactive, TrxR1 substrate inactive and rTrxR1 inhibitor inactive.
`C[C@@H]1CCCCO[C@@H](CN(C)Cc2ccc3c(c2)OCO3)[C@@H](C)CN([C@H](C)CO)C(=O)c2cc(N(C)C)ccc2O1` gave PLK1 PBD inh inactive and mIDH1 inhibitor inactive.
For Cc1ccc(-c2cc(C(=O)Nc3ccc(S(=O)(=O)Nc4onc(C)c4C)cc3)c3ccccc3n2)cc1 the results were VDR inhibitor inactive, PLK1 PBD inh 34µM, mIDH1 inhibitor inactive, Sfp PPTase inh inactive, TrxR1 substrate inactive and rTrxR1 inhibitor inactive.
`O=C(N/N=C/c1ccc(O)cc1O)C(=O)N/N=C/c1ccc(O)cc1O` gave VDR inhibitor inconclusive, PLK1 PBD inh 12µM, mIDH1 inhibitor inactive, Sfp PPTase inh inactive, TrxR1 substrate inactive and rTrxR1 inhibitor inactive.
Screening C=CCn1c(SCC(=O)N(CC)C2CCS(=O)(=O)C2)nc2scc(-c3ccccc3)c2c1=O (stereo not drawn) returned VDR inhibitor inactive, PLK1 PBD inh inactive, mIDH1 inhibitor inactive, TrxR1 substrate inactive and rTrxR1 inhibitor 45µM.
CCN1CCc2c(sc(NC(=S)NC(=O)c3ccccc3)c2C#N)C1 was read as VDR inhibitor 79.4µM, PLK1 PBD inh 11.2µM, mIDH1 inhibitor inactive, Sfp PPTase inh 56.2µM, TrxR1 substrate inactive and rTrxR1 inhibitor 17.8µM.
CC1CCc2sc(NC(=S)NC(=O)c3ccccc3)c(C#N)c2C1 (stereo not drawn) was read as VDR inhibitor inconclusive, PLK1 PBD inh inconclusive, mIDH1 inhibitor inactive, Sfp PPTase inh inconclusive, TrxR1 substrate inactive and rTrxR1 inhibitor inactive.
Screening O=C(CCSc1ccc(Cl)cc1)c1ccco1 returned VDR inhibitor inconclusive, PLK1 PBD inh inconclusive, mIDH1 inhibitor inactive, Sfp PPTase inh inactive, TrxR1 substrate inactive and rTrxR1 inhibitor 10µM.
`Cc1ccc(CN2C(=O)CCC2C(=O)NCc2ccccc2Cl)cc1` (stereo not drawn) gave VDR inhibitor inactive, PLK1 PBD inh inactive, mIDH1 inhibitor inactive, Sfp PPTase inh inactive, TrxR1 substrate inactive and rTrxR1 inhibitor inactive.
Screening COc1cc(Nc2nc3c(N)cc(C(F)(F)F)cc3nc2-c2ccccc2)cc(OC)c1OC returned VDR inhibitor inactive, PLK1 PBD inh inactive, mIDH1 inhibitor inactive, TrxR1 substrate inactive and rTrxR1 inhibitor inactive.
`Cc1ccc(S(=O)(=O)Nc2c(C(=O)O)[nH]c3ccccc23)c(C)c1` gave VDR inhibitor inactive, PLK1 PBD inh 27µM, mIDH1 inhibitor inactive, Sfp PPTase inh inactive, TrxR1 substrate inactive and rTrxR1 inhibitor inactive.
S=C(c1ccc(N2CCCC2)cc1)N1CCCCC1 was read as VDR inhibitor inactive, PLK1 PBD inh 8.4µM, mIDH1 inhibitor inactive, Sfp PPTase inh inactive, TrxR1 substrate inactive and rTrxR1 inhibitor inactive.
For CC1CCN(C(=O)CCc2nnc3ccc(NCCCN4CCCC4=O)nn23)CC1 the results were VDR inhibitor inactive, PLK1 PBD inh inactive, mIDH1 inhibitor inactive, Sfp PPTase inh inactive, TrxR1 substrate inactive and rTrxR1 inhibitor inactive.
For COc1ccc(C(C2C(=O)CC(C)(C)CC2=O)C2C(=O)CC(C)(C)CC2=O)cc1CO the results were VDR inhibitor inconclusive, PLK1 PBD inh inconclusive, mIDH1 inhibitor inactive, Sfp PPTase inh 56µM, TrxR1 substrate inactive and rTrxR1 inhibitor 8.9µM.
CCOC(=O)Cc1csc(NC(=O)CSc2nnc(C3CC3)n2C)n1 was read as VDR inhibitor inactive, PLK1 PBD inh inactive, mIDH1 inhibitor inactive, Sfp PPTase inh inactive, TrxR1 substrate inactive and rTrxR1 inhibitor inactive.
